Screens (PubChem BioAssay)
SRC1 inh: human NCOA1 inhibition. inhibition, % at 3.6 µM. HEK293 GAL4-SRC1 luciferase reporter, luminescence. 360,000 tested, 0.12% active. Q15788;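 active = inhibition above the campaign mean plus 3 SD, with each screening campaign given its own cutoff, cut at about 60% in these data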;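 note: 0% = DMSO treated cells and 100% = gossypol at 36 µM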
SRC2 inh: human SRC2 (NCOA2) inhibition. HEK293 GAL4-SRC2 luciferase reporter, luminescence. Q15596. 370,000 tested, 0.17% active. inhibition, % at 9 µM;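 active = inhibition above the mean inhibition of all tested compounds plus 3 SD, set per campaign, cut at about 52% in these data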;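 note: 0% = DMSO treated cells and 100% = cells given Gossypol at 36 µM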
SRC3 inh: inhibitors of human steroid receptor coactivator 3 (SRC3) | AID 588352 | 360,000 tested, 0.17% active | Q9Y6Q9 | HEK293 GAL4-SRC3 luciferase reporter, luminescence | inhibition, % at 3.6 µM;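 active = inhibition above a per-campaign cutoff, the mean of all compounds plus 3 SD, cut at about 60% in these data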;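 note: 0% = DMSO-treated cells and 100% = gossypol-treated cells at 36 µM; higher means less SRC3-driven luciferase light from the GAL4 reporter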
LRH-1 inv ag: NR5A2 inverse agonism in reporter assay | O00482 | inhibition, % at 3.6 µM | HEK293T StAR-luciferase reporter, LRH-1 transfected, 24 h | 360,000 tested, 0.13% active;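 active = inhibition above the mean inhibition of all tested compounds plus 3 SD, cut at about 73% in these data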;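 note: 0% = DMSO wells and 100% = reporter-only cells lacking LRH-1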
Gli-Sufu antag: Gli-Sufu pathway antagonism; Sufu-KO-LIGHT fibroblasts, Gli luciferase reporter luminescence; inhibition, % at 5 µM; 340,000 tested, 0.74% active; AID 588413;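 active = inhibition above about 55%, limit read from the data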;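 note: 0% = DMSO-treated cells and 100% = wells with medium but no cells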
COUP-TFII inh: inhibitors of human COUP-TFII (NR2F2) | P24468 | HEK293T NGFI-A luciferase reporter, luminescence | inhibition, % at 8.6 µM | 370,000 tested, 0.7% active | AID 686940;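 active = inhibition above a per-plate cutoff, mean inhibition of test wells between control levels plus 3 SD, cut at about 38% in these data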;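 note: cells cotransfected with COUP-TFII expression vector driving the NGFI-A reporter; 0% = median of COUP-TF2 test wells and 100% = reporter-only cells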
Gli-Sufu confirm: Gli-SUFU antagonism confirmation, single concentration; shares compounds with Gli-Sufu antag; Sufu-KO-LIGHT cells, Gli luciferase reporter, luminescence; inhibition, % at 5 µM; 2,500 tested, 40% active; AID 602428;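 active = mean inhibition at 5 µM reaching about 45%, limit read from the data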;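 note: plate controls were DMSO-treated cells for no effect and wells lacking cells for full effect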
Gli cytotox: cytotoxicity counter-screen for Gli-SUFU antagonists | shares compounds with Gli-Sufu antag | Sufu-KO-LIGHT cells cytotoxicity, ATP luminescence | cytotoxicity, % at 5 µM | 2,500 tested, 32% active | AID 651994;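 active = mean cytotoxicity at 5 µM above about 25%, limit read from the data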;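 note: cells exposed to compound overnight for roughly 16 to 18 hours; plate controls were DMSO wells with cells for no effect and medium without cells for full effect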
Wnt3a cs: counter-screen for Gli-SUFU antagonists: Wnt3a reporter inhibition. shares compounds with Gli-Sufu antag. Wnt-LIGHT cells, Wnt3a-driven luciferase reporter, luminescence. inhibition, % at 6.25 µM. 2,500 tested, 20% active. AID 651995;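 active = mean inhibition above about 25%, limit read from the data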
Numbers without * were called inactive; / = no result given. Most compounds without a hit are left out; they make up all but 1.2% or so of the library.

SMILES | SRC1 inh | SRC2 inh | SRC3 inh | LRH-1 inv ag | Gli-Sufu antag | COUP-TFII inh | Gli-Sufu confirm | Gli cytotox | Wnt3a cs
Cc1ccccc1NC(=O)CSc1nc2cc3c(cc2cc1C)CCC3 | 14 | 9 | 4 | 8 | 54 | 10 | 40 | 29* | -41
CCN(CC)CCCNC(=O)c1cc2c(-c3cccc(OC)c3)nn(C)c2s1 | -36 | -26 | -8 | -1 | 6 | -36 | / | / | /
COC(=O)[C@]12C[C@H](CC(=O)NCc3ccccc3)C(=O)N(Cc3ccccc3)C1=C[C@H](C1CCCC1)O[C@@H]2C | / | 4 | / | / | / | 26 | / | / | /
CCOc1ccc(NC(=O)CCCc2cc(-c3ccc(OCC)cc3)on2)cc1 | -44 | -14 | -15 | -13 | 8 | 5 | / | / | /
F[B-](F)(F)c1cncnc1 | / | -21 | / | / | / | -13 | / | / | /
CC(C)C[C@H](NC(=O)c1ccccc1)C(=O)N1CCC[C@H]1C(=O)NCc1ccccc1 | / | 15 | / | / | / | 9 | / | / | /
CN(C(=O)[C@@H](Cc1ccccc1)NC(=O)[C@H]1O[C@@H](n2ccc(=O)[nH]c2=O)[C@H](O)[C@@H]1O)C1CCCCC1 | / | 17 | / | / | / | -5 | / | / | /
Cc1cccc(C)c1NC(=O)[C@H]1CC(=O)O[C@@H]1c1ccccc1 | / | 3 | / | / | / | -9 | / | / | /
COc1ccc(-n2cc(-c3ccccc3)[nH]c2=S)cc1 | -44 | -22 | -43 | -71 | -32 | -14 | / | / | /
CC(C)C[C@@H]1COc2cc(F)ccc2S(=O)(=O)N1C | / | 11 | / | / | / | 4 | / | / | /
COc1ccccc1CCNC(=O)CNC(=O)c1ccc2ccccc2c1 | 2 | 5 | -1 | -11 | 57* | 21 | 9 | 9 | -27
Cc1cc(N2CCN(c3ccc(C(F)(F)F)cc3[N+](=O)[O-])CC2)c2ccccc2n1 | 16 | -22 | 4 | 22 | 52 | 32 | 34 | 19 | -53
O=C(Nc1nc(-c2ccccn2)cs1)c1ccco1 | -20 | -9 | 5 | -12 | -7 | -2 | / | / | /
CCN(CC)S(=O)(=O)c1cccc(NC(=O)C(=O)c2c(-c3ccccc3)cc3ccccn23)c1 | -20 | -3 | 8 | -2 | -8 | 26 | / | / | /
CSc1nnc(Cn2c(=O)sc3ccccc32)n1-c1ccccc1C | -28 | 7 | -16 | -3 | 52 | 17 | 24 | 0 | -4
O=S(=O)(CC1NCCc2ccccc21)NCc1ccc(F)cc1 (stereo not drawn) | / | -5 | / | / | / | 6 | / | / | /
CCOc1ccc(NC(=O)CN2CCCN(c3ccc(OC)cc3)CC2)cc1 | / | -20 | / | / | / | 0 | / | / | /
O=S(=O)(c1ccc2c(c1)nc(COc1ccc(Cl)cc1)n2CC1CCCO1)N1CCOCC1 (stereo not drawn) | -11 | -28 | 7 | 6 | 60* | 0 | 45* | 9 | 33*
CCn1c(/C=C/Nc2ccccc2)[n+](CC)c2ccc(Cl)cc21 | 9 | 5 | -4 | 5 | 52 | -3 | 43 | 25 | -33
C[N+]1(CC(=O)OC2CCCCCCCCCCC2)CCCC1 | -25 | 24 | 1 | 18 | 65* | -14 | 56* | 29* | -30
COc1ccccc1C(=O)N1CCN(C(=O)[C@@H](Cc2ccccc2)NC(=O)[C@H]2O[C@@H](n3ccc(=O)[nH]c3=O)[C@H](O)[C@@H]2O)CC1 | / | -6 | / | / | / | 4 | / | / | /
CCN1/C(=C/C=C/C=C/C=C/c2sc3ccccc3[n+]2CC)Sc2ccccc21 | 12 | 29 | 14 | 3 | 83* | -3 | 91* | 32* | 45*
Cc1ccc(C(=O)N2CCN3C(=O)c4ccccc4C23c2ccc(Cl)cc2)cc1 (stereo not drawn) | -49 | -16 | -23 | 23 | 56* | -51 | 61* | 10 | -23
COc1ccc(CCNC(=O)C2CCN(S(=O)(=O)N3CCCCCC3)CC2)cc1OC | 5 | -3 | -3 | -1 | 1 | 1 | / | / | /
CCCCCCCC(=O)N[C@H]1CC[C@@]23CCCN2C(=O)CCC[C@H]3[C@H]1C | / | / | / | / | / | -1 | / | / | /
SMILES | SRC1 inh | SRC2 inh | SRC3 inh | LRH-1 inv ag | Gli-Sufu antag | COUP-TFII inh | Gli-Sufu confirm | Gli cytotox | Wnt3a cs
CCCNC(=O)c1ccc2c(=O)c(O)c(-c3ccc(C)cc3)[nH]c2c1 | 10 | -56 | 9 | 25 | 33 | 28 | / | / | /
Cc1ccnc2c1ccc1ccccc12 | 6 | 10 | -33 | 4 | -5 | -3 | / | / | /
Cc1cccc(C)c1NC1=C(Cl)C(=O)OC1OC(C)C (stereo not drawn) | 7 | -5 | 17 | 1 | 52 | -10 | 19 | -6 | 11
COC(=O)C1C2CC3c4[nH]c5cc(OC)ccc5c4CCN3CC2CC(OC(=O)CC(C)=O)C1OC (stereo not drawn) | -2 | 9 | -18 | -7 | 4 | 0 | / | / | /
C=CCCN(C(CC(C)C)C(=O)OC)S(=O)(=O)c1cc(Br)ccc1Br (stereo not drawn) | 11 | 2 | 21 | 0 | 51 | -8 | 19 | 22 | 16
O=C(c1ccccc1Cl)N1CCC(N2CCC(C(=O)N3CCCC3)CC2)CC1 | 8 | -20 | 4 | -9 | 92* | -4 | 9 | 13 | -21
COc1ccc(C2CC(c3ccccc3)=NN2S(=O)(=O)c2ccc(C)cc2)c(OC)c1 (stereo not drawn) | 0 | 25 | 2 | 13 | 51 | 3 | 34 | 37* | -9
CCN(CC)S(=O)(=O)c1ccc(NC(=O)c2ccccc2N(C)S(C)(=O)=O)cc1 | 10 | -9 | -12 | -1 | 3 | -1 | / | / | /
O=C(O)CN1C(=O)/C(=C2\C(=O)N(Cc3ccccc3Cl)c3ccccc32)SC1=S | -9 | 8 | 8 | 26 | 57* | 5 | 11 | 7 | 20
COC(=O)[C@]12C[C@H](CC(=O)NCc3cccc(C(F)(F)F)c3)C(=O)N(CCc3ccc(OC)c(OC)c3)C1=C[C@H](C(C)C)O[C@@H]2C1CC1 | / | 0 | / | / | / | -9 | / | / | /
C[C@@H]1ON(C)[C@H]2C[C@H]3c4[nH]c5c(-c6cccc(F)c6)cccc5c4CCN3C(=O)[C@@H]12 | / | -16 | / | / | / | 8 | / | / | /
COc1nnc(-c2ccc(N3CCCCC3)c(N)c2)c2ccccc12 | 5 | -27 | -31 | -23 | 53 | -4 | 59* | 19 | -36
Cn1nc(CC(=O)NCc2ccc(C(F)(F)F)cc2)c2ccccc2c1=O | -8 | -4 | 21 | 11 | 55* | 23 | 52* | 25* | 17
C[C@H](CO)N1C[C@H](C)[C@@H](CN(C)S(=O)(=O)c2ccc(F)cc2)Oc2ncc(Br)cc2C1=O | / | -12 | / | / | / | -8 | / | / | /
Nc1cc(N)c(OCC(F)(F)F)cc1OCC(F)(F)F | 5 | / | -3 | -4 | 68* | / | 23 | 2 | 24
CCCC(=O)NC(c1cccc([N+](=O)[O-])c1)c1ccc2cccnc2c1O (stereo not drawn) | 20 | 32 | 10 | 11 | / | 17 | / | / | /
CC(=O)Nc1cccc(OCC(O)Cn2c(C)nc3ccccc32)c1 (stereo not drawn) | 10 | 0 | 21 | 9 | -4 | 1 | / | / | /
COc1ccc(N(CC(=O)NCCSCc2ccc(C)cc2)S(=O)(=O)c2ccccc2)cc1 | -12 | -16 | -2 | 12 | 95* | -38 | 17 | 6 | -20
